Data reported in PubChem BioAssay (NCI).
This is part of a sample that, as a whole, favours compounds with a hit. Of some 83,000 tested, about 20% had one in any assay.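 Single-dose data. Exposure time 48 hours. Values below 10 considered active.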 Calls of active or inactive are those of the source.

What was measured:
Assay in all cases: NCI-60 one-dose screen, 48 h (100 = growth as untreated, 0 = no growth, -100 = all killed)
Conditions in all cases: 10 µM
NCI-H23 lung = test system: NCI-H23 lung
NCI-H226 lung = test system: NCI-H226 lung
NCI-H322M lung = test system: NCI-H322M lung
HOP-62 NSCLC = test system: HOP-62 NSCLC
NCI-H460 lung = test system: NCI-H460 lung
HOP-92 NSCLC = test system: HOP-92 NSCLC
NCI-H522 lung = test system: NCI-H522 lung
A549/ATCC NSCLC = test system: A549/ATCC NSCLC
786-0 renal = test system: 786-0 renal
COLO 205 colon = test system: COLO 205 colon
DU-145 prostate = test system: DU-145 prostate
K-562 leukemia = test system: K-562 leukemia
MALME-3M melanoma = test system: MALME-3M melanoma
MDA-MB-231 breast = test system: MDA-MB-231 breast
SF-268 CNS = test system: SF-268 CNS
SF-295 CNS = test system: SF-295 CNS
SF-539 CNS = test system: SF-539 CNS
UACC-257 melanoma = test system: UACC-257 melanoma
M14 melanoma = test system: M14 melanoma

Measured: growth

Cc1ccc(-c2cc(C(=O)N=Nc3c(O)[nH]c4ccccc34)c3ccccc3n2)cc1
active: NCI-H460 lung -35.8% | A549/ATCC NSCLC 2.51% | COLO 205 colon -5.04% | DU-145 prostate 3.29% | MDA-MB-231 breast 2.78% | SF-539 CNS -66.2%
inactive: NCI-H23 lung 31.8% | NCI-H226 lung 47% | NCI-H322M lung 69.8% | HOP-62 NSCLC 66.2% | HOP-92 NSCLC 21.6% | NCI-H522 lung 56.6% | 786-0 renal 35.8% | K-562 leukemia 13.8% | MALME-3M melanoma 36.5% | SF-268 CNS 36.4% | SF-295 CNS 94.3% | UACC-257 melanoma 81% | M14 melanoma 70.5%

CC(=O)c1cc(C(=O)N2c3ccccc3Sc3ccccc32)n2ccc(C)cc12
inactive: NCI-H23 lung 42% | NCI-H226 lung 40.2% | NCI-H322M lung 72.2% | HOP-62 NSCLC 58.6% | NCI-H460 lung 12.3% | HOP-92 NSCLC 38.1% | NCI-H522 lung 49.6% | A549/ATCC NSCLC 56.9% | 786-0 renal 44.5% | COLO 205 colon 67.7% | DU-145 prostate 56.6% | K-562 leukemia 18.7% | MALME-3M melanoma 53.9% | MDA-MB-231 breast 46.4% | SF-268 CNS 49.4% | SF-295 CNS 36.5% | SF-539 CNS 32.7% | UACC-257 melanoma 31.6% | M14 melanoma 36.1%

COc1ccc(C(=O)/C=C/c2cc(F)cc(C(F)(F)F)c2)cc1S(N)(=O)=O
inactive: DU-145 prostate 14.1% | SF-268 CNS 20.8%
active: NCI-H23 lung -74.8% | NCI-H226 lung -29.3% | NCI-H322M lung -3.66% | HOP-62 NSCLC -47.4% | NCI-H460 lung -25.3% | HOP-92 NSCLC -9.39% | NCI-H522 lung -79.6% | A549/ATCC NSCLC 3.37% | 786-0 renal -81% | COLO 205 colon -53.1% | K-562 leukemia 5.44% | MALME-3M melanoma -64.2% | MDA-MB-231 breast -90.5% | SF-295 CNS -47.5% | SF-539 CNS -77.8% | UACC-257 melanoma -9.77% | M14 melanoma -68.4%

CCOC(=O)C1=C(N)N(c2ccccc2)C2=C(C(=O)CC(C)(C)C2)C1c1ccc(Cl)cc1 (configuration not stated)
active: COLO 205 colon -17.7%
inactive: NCI-H23 lung 48.9% | NCI-H226 lung 70.4% | NCI-H322M lung 64.9% | HOP-62 NSCLC 80.7% | NCI-H460 lung 13% | HOP-92 NSCLC 69.5% | NCI-H522 lung 38.4% | A549/ATCC NSCLC 33.9% | 786-0 renal 67.3% | DU-145 prostate 58.3% | K-562 leukemia 18.3% | MALME-3M melanoma 15.9% | MDA-MB-231 breast 53% | SF-268 CNS 58% | SF-295 CNS 21.3% | SF-539 CNS 36.2% | UACC-257 melanoma 28% | M14 melanoma 28.2%

COc1ccc2[nH]cc(/C=N/Nc3cccc(Cl)n3)c2c1
inactive: NCI-H23 lung 64.2% | NCI-H226 lung 48.4% | NCI-H322M lung 71.2% | HOP-62 NSCLC 59.3% | NCI-H460 lung 47.3% | HOP-92 NSCLC 27% | NCI-H522 lung 27.1% | A549/ATCC NSCLC 69.8% | 786-0 renal 25.4% | COLO 205 colon 57.5% | DU-145 prostate 64.4% | K-562 leukemia 19.9% | MALME-3M melanoma 76.3% | SF-268 CNS 32.8% | SF-295 CNS 47.2% | SF-539 CNS 26.8% | UACC-257 melanoma 84.3% | M14 melanoma 49.5%
active: MDA-MB-231 breast 3.25%

Cc1noc2c(Cc3ccc([N+](=O)[O-])cc3)nn(CC(=O)N/N=C/c3ccc(Cl)cc3)c(=O)c12
active: NCI-H226 lung 8.93% | HOP-92 NSCLC -20.2% | 786-0 renal -19.5% | MDA-MB-231 breast 4.43% | SF-539 CNS 8.2%
inactive: NCI-H23 lung 57.9% | NCI-H322M lung 62.5% | HOP-62 NSCLC 16.9% | NCI-H460 lung 46.2% | NCI-H522 lung 69.5% | A549/ATCC NSCLC 40.1% | COLO 205 colon 79.3% | DU-145 prostate 61.6% | K-562 leukemia 72.8% | MALME-3M melanoma 36.9% | SF-268 CNS 23.5% | SF-295 CNS 70.1% | UACC-257 melanoma 81% | M14 melanoma 68.1%

Cn1cc(/C=N/Nc2ccnc3cc(Cl)ccc23)c2ccccc21
active: NCI-H23 lung -84.1% | NCI-H226 lung -67.5% | NCI-H322M lung -99.6% | HOP-62 NSCLC -63.8% | NCI-H460 lung -67.5% | HOP-92 NSCLC -68% | NCI-H522 lung -68.1% | A549/ATCC NSCLC -39% | 786-0 renal -65.2% | COLO 205 colon -59% | DU-145 prostate -92.7% | K-562 leukemia 2.82% | MALME-3M melanoma -82.1% | MDA-MB-231 breast -90.4% | SF-268 CNS -73.9% | SF-295 CNS -93.9% | SF-539 CNS -92% | UACC-257 melanoma -71% | M14 melanoma -66.9%

COc1ccc2c(c1)N=C(C(=O)O)/C2=C/c1sc(Nc2ccc(O)cc2)nc1O
inactive: NCI-H23 lung 71.6% | NCI-H226 lung 54.8% | NCI-H322M lung 92.5% | HOP-62 NSCLC 80.9% | NCI-H460 lung 82.3% | HOP-92 NSCLC 68.3% | NCI-H522 lung 33.7% | A549/ATCC NSCLC 96.2% | 786-0 renal 78.9% | COLO 205 colon 89.2% | DU-145 prostate 94.1% | K-562 leukemia 29.1% | MALME-3M melanoma 50.7% | MDA-MB-231 breast 63.7% | SF-268 CNS 78.1% | SF-295 CNS 76.5% | SF-539 CNS 52.1% | UACC-257 melanoma 81.3% | M14 melanoma 72.3%
